Sampled rows, rich in hits. Any-hit rate of the full collection: about 6.6%.
KB-V1 MDR tox – kills drug-selected multidrug resistant KB-V1 cells; KB-V1 MDR cells viability, CellTiter-Glo, 72 h; Potency, µM (titrated, usually from 46.1 µM), actives largely listed as cytotoxic; 400,000 tested, 3.4% active; further: on the % scale 0 is the no-effect control and ±100 the full control effect; nearly all actives have a fitted effect of over 60% in size
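Readout: CellTiter-Glo luminescence, 10 min after addition. Cells: KB-V1 MDR subline, 72 h at 37 degrees C with compound. Analysis: corrected, normalized data fitted to concentration-effect curves.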
SW480 rerep – induces DNA re-replication in SW480 colon adenocarcinoma cells; AID 624297; 340,000 tested, 1.8% active; Potency, µM (series often up to 46.1 µM), inactives show at the top dose re-replication activation, hits mostly activators; SW480 DNA re-replication, Hoechst DNA content imaging, 48 h; further: % of control where 0% means no effect; nearly all actives have a fitted effect of over 55% in size
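250 cells/well; 23 nL cpd via pin tool; 48 hr, 37 C, 5% CO2; Hoechst 40 min; imager read of total nuclear intensity, ex 405/em 500-530 nm.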
TSG101-PTAP inh – blocks PTAP/TSG101 interaction to inhibit HIV-1 budding; Q99816; Fluorescence polarization, FITC-PTAP peptide / Tsg101 binding; Potency, µM (top dose mostly 115 µM), without a hit: at the top dose activity change, negative = inhibition, actives largely listed as inhibitors; 340,000 tested, under 10 active; AID 493005; active means well fitted inhibition curve with a large enough effect in the main read-out, with a control signal flat, not every such curve was filed as active; inconclusive means small, poorly fitted or top-dose-only effect, or effect the other way, or a change in a side signal; inactive means no such curve, though single readings can be large or run the other way; further: % of control where 0% means no effect
Target sequence (Q99816 whole entry, looked up): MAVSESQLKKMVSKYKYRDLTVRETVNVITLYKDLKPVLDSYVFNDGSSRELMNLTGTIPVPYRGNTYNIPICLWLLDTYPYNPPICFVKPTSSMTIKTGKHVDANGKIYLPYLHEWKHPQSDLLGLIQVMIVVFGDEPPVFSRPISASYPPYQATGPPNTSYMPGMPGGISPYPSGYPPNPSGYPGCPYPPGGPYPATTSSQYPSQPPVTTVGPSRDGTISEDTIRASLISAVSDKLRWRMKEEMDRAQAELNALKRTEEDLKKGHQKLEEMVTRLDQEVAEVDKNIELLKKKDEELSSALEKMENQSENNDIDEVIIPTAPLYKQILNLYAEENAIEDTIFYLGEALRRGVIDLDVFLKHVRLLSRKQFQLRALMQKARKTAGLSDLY
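Steps: Tsg101 binding domain dispensed (10 uM final), compounds pinned in DMSO, FITC-labeled PTAP-motif peptide added (50 nM final); after 20 min binding at room temperature, polarization measured.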
MCF10A rerep – induces DNA re-replication in MCF 10a normal breast cells | MCF 10A DNA re-replication, Hoechst nuclear intensity, 48 h | Potency, µM (highest dose often 46.1 µM), for inactives: at the highest dose activity, positive = re-replication, most hits filed as activators | 350,000 tested, 2.9% active; further: % of control where 0% means no effect; nearly all actives have a fitted effect of over 50% in size
RGS4 inhibitor – blocks human RGS4-accelerated GTP hydrolysis; P49798; Transcreener GDP fluorescence polarization, RGS4-accelerated GTP hydrolysis; Potency, µM (top dose mostly 114 µM), for inactives: top-dose activity change, negative = inhibition, hits mostly inhibitors; 390,000 tested, 0.039% active; AID 504845; further: on the % scale 0 is the no-effect control and ±100 the full control effect; nearly all actives have a fitted effect of over 75% in size
Target sequence (P49798 whole entry, looked up): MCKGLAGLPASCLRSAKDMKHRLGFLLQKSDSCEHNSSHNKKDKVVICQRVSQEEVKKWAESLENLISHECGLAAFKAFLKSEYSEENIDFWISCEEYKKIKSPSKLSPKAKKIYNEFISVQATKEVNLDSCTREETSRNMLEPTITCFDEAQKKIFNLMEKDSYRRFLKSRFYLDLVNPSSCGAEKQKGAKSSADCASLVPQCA
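MLSMR compounds (23 nl, pin-transferred) preincubated 10 min at room temperature with a 500nM (2x) first reagent, then RGS4 at 900nM (2x) plus Transcreener GDP mix added; fluorescence polarization (620/688 nm) read before and after 90 min at 30 °C.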
KB-3-1 tox – kills parental KB-3-1 adenocarcinoma cells; AID 1347075; 400,000 tested, 1.4% active; KB-3-1 viability, CellTiter-Glo ATP luminescence, 72 h; Potency, µM (doses to about 46.1 µM), actives largely listed as cytotoxic; further: on the % scale 0 is the no-effect control and ±100 the full control effect; nearly all actives have a fitted effect of over 60% in size
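Multi-concentration cytotoxicity screen in KB-3-1 cells grown in DMEM lacking phenol red with 10% FBS. After 72 h at 37 °C with compound, ATP-dependent luminescence was recorded.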
* marks the source's active call; other numbers are inactive results; i = inactive; ? = inconclusive; . = no result given; [ ] = dose if it differs, or a comment. Unless noted, the call rests on the fitted dose curve; in most records, active means well fitted curve in the direction sought with a large enough effect; inconclusive means small, poorly fitted or top-dose-only effect, or another doubt; inactive means no such curve, though single readings can be large; an effect the other way counts as inactive or inconclusive. Potency means the concentration at half of the fitted maximal effect.

SMILES | KB-V1 MDR tox | SW480 rerep | TSG101-PTAP inh | MCF10A rerep | RGS4 inhibitor | KB-3-1 tox
COc1ccc(S(=O)(=O)N2CCCCC2)cc1N(C)S(=O)(=O)c1ccccc1 | i | 16% | . | 0% | 9% | i
COc1cc(OC)cc(C(=O)Nc2ccc(N3CCN(C(=O)c4cccs4)CC3)cc2)c1 | 8.2µM* | ? | 0% | 18µM* | -12% | 7.3µM*
CN(C)S(=O)(=O)c1cccc(C(=O)Nc2ccc(Cl)cn2)c1 | 23µM* | 4% | -1% | -2% | 0% | i
CC(=O)/C=C\c1cn(-c2ncc(C(F)(F)F)cc2Cl)c2ccccc12 | ? | ? | 1% | ? | -6% | 21µM*
O=C(Cc1ccccc1)NC1CCN(Cc2ccccc2)CC1 | i | 1% | 0% | 8% | -16% | i
CC(=O)Nc1c(C)nn(-c2ccccc2)c1N1CCC(C(=O)Nc2cccc(C(F)(F)F)c2)CC1 | . | . | . | . | -7% | .
COc1ccc(C2=NOC(C(=O)NCc3cccs3)C2)cc1OC (stereo unspecified) | 5.2µM* | 5.2µM* | -4% | 1.2µM* | 1% | 4.6µM*
CCN(CC)S(=O)(=O)c1cc([N+](=O)[O-])ccc1NNC(=O)Nc1ccccc1OC | ? | 2% | -7% | 29% | -20% | ?
Cc1c(/C=N/Nc2nc3ccccc3[nH]2)c2ccccc2n1C | ? | ? | -4% | 16µM* | -17% | ?
CCCC(=O)NC(c1ccc(OC)c(OC)c1)c1c(O)ccc2ccccc12 (stereo unspecified) | ? | 0% | . | -6% | -30% | i
Cc1ccc(C)c(S(=O)(=O)N2CCCC2CNC(=O)C(=O)NCc2ccccc2)c1 (stereo unspecified) | 8.2µM* | 3% | -6% | -5% | -13% | i
Cc1cc(O)c2c(c1)CC1C3CCC4CC(=O)CCC4(C)C3CC(=O)C21C (stereo unspecified) | ? | ? | -3% | 16µM* | 15% | ?
Cc1cccc2cc(C#N)c(NCCNC(=O)COc3ccccc3)nc12 | i | 8% | 0% | ? | 4% | ?
CCc1c(C)sc(NC(=O)C2CC2c2ccccc2)c1C(N)=O (stereo unspecified) | 6.5µM* | 17% | -5% | ? | -22% | i
COc1ccc(/C=C/C(=O)N(C)CC(=O)Nc2cccc(F)c2)cc1S(=O)(=O)N1CCCCC1 | i | 21µM* | 0% | ? | -7% | 21µM*
O=c1oc2cc(Oc3c([N+](=O)[O-])cc(C(F)(F)F)cc3[N+](=O)[O-])ccc2c2c1CCCC2 | ? | -1% | -6% | 19% | -8% | ?
CCSc1ncc(Cl)c(C(=O)Nc2ccc(S(=O)(=O)N3CCCCC3)cc2)n1 | i | . | . | . | -6% | i
COc1ccc(Cc2c3cc(OC)c(OC)cc3cc[n+]2C)cc1OC | i | -5% | 3% | 1% | -19% | i
COc1cc(C2=NOC(C(=O)NCc3cccnc3)C2)cc(OC)c1OC (stereo unspecified) | i | ? | 0% | 17% | -7% | ?
O=C(NC(CO)(CO)CO)c1coc(=O)c(Br)c1 | i | 7.3µM* | -1% | 3.3µM* | 19% | i
CCCCCCCCCCCCCCCC(=O)OCC(COP(=O)(O)OCC[N+](C)(C)C)OC(=O)CCCCCCCCCCCCCCC (stereo unspecified) | . | -2% | . | 4% | . | .
O=[N+]([O-])c1cc(Oc2cccnc2)cc([N+](=O)[O-])c1 | i | -3% | -7% | 0% | -17% | i
Cc1[nH]c2ccccc2c1CN1CCC(Cc2ccccc2)CC1 | 18µM* | ? | 1% | 21% | -14% | i
CC(/C=N/N1CCN(c2ccccn2)CC1)=C\c1ccccc1 | 21µM* | 1% | -7% | 13% | 0% | i
Cc1cccc(N(C)C(=O)Cc2c(C(=O)O)[nH]c3ccccc23)c1 | ? | . | . | . | 16% | i
SMILES | KB-V1 MDR tox | SW480 rerep | TSG101-PTAP inh | MCF10A rerep | RGS4 inhibitor | KB-3-1 tox
COC(=O)n1c(=O)oc2cc(S(=O)(=O)N3CCCCC3)ccc21 | ? | -4% | -7% | -6% | -22% | i
CC(C)c1ccc(-c2c(C#N)c(N)nc(SCC(=O)N3CCCCC3)c2C#N)cc1 | ? | ? | -4% | 7.3µM* | -31% | ?
CCOc1ccc(NC(=O)c2cccc3ccccc23)cc1 | 5.8µM* | ? | -11% | 24% | 15% | ?
COc1ccc(C(=O)OCc2cc(=O)n3nc(C4CC4)sc3n2)cc1OC | i | . | . | . | 15% | i
CCCn1nc(NC(=O)CC)c2cc3cccc(C)c3nc21 | i | 16µM* | -4% | 2% | 18% | i
C=CCC[C@H](Cc1ccc(F)cc1)C(=O)O[C@H](CNC(=O)[C@@H](CC=C)CC(=O)N(CCO)Cc1ccccc1)c1ccccc1 | i | ? | -1% | 21µM* | -14% | i
CCOC(=O)N1CCc2c(sc(NCc3ccc(N(C)C)cc3)c2C(=O)Nc2ccccc2OCC)C1 | ? | . | . | . | ? | i
Cc1ccc(CNC(=O)CN2C(=O)CSc3ccc(S(=O)(=O)N(C)C)cc32)cc1 | i | . | . | . | 29% | i
CNC(=S)NNC(=O)Cc1ccccc1 | i | 2% | -2% | 6% | 34% | i
COC(=O)C1=C[C@@H](C(=O)OC)C2C3=C(C(=O)[C@]2(CC(C)C)NC(=O)c2ccccc2)[C@H](C)n2c(=O)n(-c4ccccc4)c(=O)n2[C@@H]3C1 (stereo partly specified) | . | . | . | . | 5% | .
O=C(Nc1cccc(Cl)c1)c1ccc2nc(CCc3ccccc3)oc2c1 | ? | . | . | . | 5% | i
Cc1ccc(-n2c(SCC(=O)c3c(N)n(C)c(=O)n(C)c3=O)nc3sc4c(c3c2=O)CCCC4)c(C)c1 | 21µM* | -4% | 1% | ? | -25% | ?
O=C(NCC1CCCO1)c1cc2n(n1)C(C(F)(F)F)CC(c1ccc(F)cc1)N2 (stereo unspecified) | 21µM* | -5% | -2% | 11% | 12% | i
CC1=C(C(=O)Nc2ccc(C)cc2C)C(c2cc(Br)ccc2F)n2ncc(C(=O)Nc3ccc(C)cc3)c2N1 (stereo unspecified) | . | . | . | . | -8% | .
CCn1c(SCC(=O)N2c3ccccc3CCc3ccccc32)nc2c1c(=O)n(C)c(=O)n2C | 2.1µM* | 5% | -8% | 21% | 15% | i
C=CCC[C@H](Cc1ccc(F)cc1)C(=O)OC[C@H](Cc1c[nH]c2ccccc12)NC(=O)[C@@H](CC=C)CC(=O)N(CCO)Cc1ccccc1 | 21µM* | ? | -4% | ? | -2% | i
FC(F)(F)c1nc(-c2ccncc2)ncc1-c1nnnn1-c1ccccc1 | 21µM* | -9% | -4% | 2% | 20% | i
O=C(NCC(c1cccs1)S(=O)(=O)c1cccs1)c1ccc(Cl)cc1 (stereo unspecified) | i | . | . | . | 20% | i
OC(COCc1ccccc1)Cn1cnc2ccccc21 (stereo unspecified) | 16µM* | -15% | -3% | 0% | 27% | i
CCCc1cc(-c2ccc3c(c2)COc2c4ccccc4nn2-3)on1 | i | -3% | . | 16µM* | -38% | i
Cc1ccc(OCCNC(=O)C(=O)NCc2ccco2)cc1 | ? | 10µM* | 0% | 1.6µM* | -2% | ?

Screening data from PubChem BioAssay.
